Results filed as inconclusive are left out. Where a call stands in place of a potency, no number is given. Calls of active or inactive are those of the source. Calls come from the whole dose curve; as a rule, active = well fitted cell-killing curve with a large enough effect in the repeat runs; inconclusive = weak or mixed curves, or effect the other way; inactive = flat fitted curve, though single readings scatter.
Potency is the fitted concentration of half-maximal effect.

The test can be described thus: qHTS RealTime-Glo MT Cell Viability Assay in HEK293 cells - 8 hour (AID 1224887). For activity change, negative = cytotoxicity: top concentration of the series differs between compounds. Note: nearly all actives have a fitted effect of over 50% in size. As to conditions: RealTime-Glo luminescence; series mostly up to 76.8 µM. The text has this: U.S. Tox21 Program National Center for Advancing Translational Sciences [NCATS] NIH Chemical Genomics Center [NCGC] U.S. Environmental Protection Agency [EPA] National Institutes of Environmental Health Sciences [NIEHS] National Toxicology Program [NTP] U.S. Food and Drug Administration [FDA] Tox21 Assay Overview: Measure of cell viability is critical in the cell-base assay. Analysis of cell viability is necessary for the characterization of cell responses to cytotoxic drugs and environmental stress. A RealTime-Glo MT Cell Viability Assay to monitor cell viability in real time of continues cell culture during 40 hours of compound treatment was used to screen Tox21 10K library compounds in Hek293 cells. The RealTime-Glo MT Cell Viability Assay is a nonlytic, homogeneous, bioluminescent method to measure cell viability in real time using a simple, plate-based method. The assay involves adding NanoLuc luciferase and a cell-permeant prosubstrate to cells in culture. Viable cells reduce the proprietary prosubstrate to generate a substrate for NanoLuc luciferase. This substrate diffuses from cells into the surrounding culture medium, where it is rapidly used by the NanoLuc Enzyme to produce a luminescent signal. The signal correlates with the number of viable cells, making the assay well suited for cytotoxicity studies.
Tox21 Assay Protocol Summary: The mixture of Hek293 cell suspension and reagents were dispensed at 600cells/6 ul/well in 1536-well tissue culture treated black solid bottom plates using a Multidrop dispenser. After the assay plates were incubated at a 37 C/5% CO2 incubator for 5 hours, 23 nL of compounds dissolved in DMSO, positive and negative controls was transferred to the assay plate by a pintool work station. The plates were incubated at 37 C for 40 hours. The luminescence intensity were measured at 0h, 8h, 16h, 24h, 32h and 40h time points using ViewLux plate reader during compound treatment.
On to `c1ccc2cc3c4ccccc4c4ccccc4c3cc2c1`, for which the Potency result was “inactive”.

Take `COc1cc(/C=C/C(=O)CC(=O)/C=C/c2ccc(O)c(OC)c2)ccc1O`: the Potency is 6.96 µM (active). In the case of `C/C=C/C(=O)OCC(C)C`, the Potency entry is “inactive”. On to `C=CC(=O)OCCOC1C2CCC1C1CC=CC12` (stereo not given), for which the activity change, negative = cytotoxicity is -0.849% [at 15.8 µM] (inactive). Consider `Oc1ccc2c(c1)CCC2`, for which the Potency entry is “inactive”. Still for that read-out and setting: as for `Nc1cc([N+](=O)[O-])ccc1Cl`, the entry is “inactive”; as for `C=C1CC[C@H]2O[C@]2(C)CC[C@@H]2[C@@H]1CC2(C)C`, 49 µM (active). Still for that read-out and setting: as for `Cc1ccc(C=O)cc1`, the entry is “inactive”. As to `CCCCCCCCCCCCS(=O)(=O)Cl`, the activity change, negative = cytotoxicity is 8.12% [at 15.8 µM] (inactive). Consider `CC/C(=C(/c1ccc(O)cc1)c1ccc(OCCN(C)C)cc1)c1ccccc1`, for which the Potency is 14.4 µM (active). Take `NC(=O)c1ccccc1Cl`: the Potency entry is “inactive”. On the same count and under the same terms, as for `CC/C=C\C/C=C\C/C=C\CCCCCCCC(=O)OC`, the entry is “inactive”.

`CC(C)=NNC(N)=S`: the Potency entry is “inactive”. Same read-out and setting: as for `CCOC(=O)[C@H](O)[C@@H](O)C(=O)OCC`, the entry is “inactive”; as for `Cc1ccc2n[nH]nc2c1`, “inactive”; as for `CC1=CC[C@@H](C(C)(C)O)CC1`, “inactive”. Still for that read-out and setting: as for `C=CC(=O)O[C@H]1C[C@@H]2CC[C@@]1(C)C2(C)C`, the entry is “inactive”; as for `COc1c(Br)cc(Br)c(C)c1Br`, “inactive”; as for `CC(=O)CC(N)=O`, “inactive”.

Consider `CN(C/C=C/c1ccccc1)Cc1cccc2ccccc12`, for which the Potency result was “inactive”. For the compound `CCOc1nc(F)cc2nc(S(=O)(=O)Nc3c(Cl)cccc3C(=O)OC)nn12`, the Potency entry is “inactive”. With `Cc1ccc(Cl)c(N)c1Cl`, the Potency entry is “inactive”. Same read-out and setting: the result for `Cc1c[nH]c(=O)[nH]c1=O` reads “inactive”; that for `CN1CCN(CCCN2c3ccccc3Sc3ccc(Cl)cc32)CC1`, “inactive”; that for `C/C(=N\[Si](C)(C)C)O[Si](C)(C)C`, “inactive”. Same read-out and setting: as for `C/C(=C\c1ccc(C(=O)O)cc1)c1ccc2c(c1)C(C)(C)CCC2(C)C`, the entry is “inactive”. For the compound `CC(Cc1ccc(O)c(O)c1)C(C)Cc1ccc(O)c(O)c1` (stereo not given), the Potency is 43.6 µM (active).

`Cc1cccc2c1ccc1ccccc12`: the Potency result was “inactive”. As to `Cc1cc(C)c(O)c(C(C)(C)C)c1`, the Potency entry was “inactive”.

With `Cc1cccc(C)c1C`, the Potency result is “inactive”. As to `CN(C)CCOc1ccc(/C(=C(/CCCl)c2ccccc2)c2ccccc2)cc1`, the Potency was 40.9 µM (active).

On to `CN1CCN(CCCN2c3ccccc3Sc3ccc(C(F)(F)F)cc32)CC1`, for which the Potency was 23.9 µM (active). On the same count and under the same terms, the result for `CCOC(=O)OC(=O)OCC` reads “inactive”; that for `CCCCCCCCOC(=O)c1cc(O)c(O)c(O)c1`, 5.49 µM (active). In the case of `CC1=C(/C=C/C(C)=C/C=C/C(C)=C\C(=O)O)C(C)(C)CCC1`, the Potency result was “inactive”. The same measure, in the same setting: the result for `CCCCCCCCCCCCCCCCC(C(=O)O)C(O)(CC(=O)O)C(=O)O` (stereo not given) reads “inactive”; that for `O=C(Nc1ccccc1)c1cc(Cl)ccc1O`, “inactive”; that for `NC(=O)C1CO1` (stereo not given), “inactive”. Same read-out and setting: the result for `Cn1ccnc1` reads “inactive”. In the case of `Nc1ccc(F)c([N+](=O)[O-])c1`, the Potency result is “inactive”.

(Values after PubChem BioAssay (Tox21).)
